Consider 8 compounds from PubChem BioAssay (NCI).

Assay in all cases: NCI-60 one-dose screen, 48 h (100 = growth as untreated, 0 = no growth, -100 = all killed)
Holding throughout (conditions): 10 µM unless noted

For assay [1], the system named is DU-145 prostate.
For assay [2], the system named is K-562 leukemia.
Assay [3] deals with MALME-3M melanoma.
Assay [4] relates to MDA-MB-231 breast.
The subject of assay [5] is RXF 393 renal.
Assay [6] deals with SF-268 CNS.
Assay [7] concerns SF-539 CNS.
Assay [8] concerns UACC-257 melanoma.
The subject of assay [9] is M14 melanoma.
Assay [10] deals with HCT-15 colon.
The test system of assay [11] is HT29 colon.
Assay [12] relates to SNB-75 CNS.
Assay [13] concerns SNB-19 CNS.
Assay [14] concerns U251 CNS.
Assay [15] has as its system PC-3 prostate.
The test system of assay [16] is SK-MEL-5 melanoma.
For assay [17], the system named is UACC-62 melanoma.
Assay [18] deals with LOX IMVI melanoma.
The subject of assay [19] is SK-MEL-28 melanoma.

The panel holds about 83,000 compounds, 20% with a hit somewhere; the sample as a whole holds those more often.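 Compound tested at a single concentration for 48 hours in 96-well plates; a percent growth value below 10 was scored as active.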 Values without a mark were called inactive. Active and inactive are the calls of the source.

As for `COc1ccc2[nH]c(O)c(/C=c3/ccc4c(c3)N=C(c3ccc(C(F)(F)F)cc3)N=4)c2c1`, the growth in assay [1] was 86.6%; in assay [2], 29.7%; in [3], 99.9%; in assay [4], 74.8%; in assay [5] it was -4.65% (active); in assay [6], 85.6%. In addition, the growth in assay [7] was 78.2%; in [8] it was 94.9%; in assay [9], 90.1%; in [10] it was 53.9%; in assay [11], 80%; in [12] it was 60.7%. In addition, the growth is 81.4% in assay [13]; 51.6% in assay [14]; 43.1% in assay [15]; 79.1% in [16]; 86% in assay [17]; 58.2% in assay [18]. For the same compound, the growth in assay [19] was 83.9%.
With `O=S(=O)(NCC[C@@H]1C[C@H]1c1ccc2ccccc2c1)c1ccc(C(F)(F)F)cc1`, the growth was 96.6% in assay [1]; 89.2% in assay [2]; 88.5% in assay [3]; 94.6% in assay [4]; 109% in assay [5]; 89.3% in assay [6]. In addition, the growth in [7] is 99.9%; in assay [8] it was 100%; in assay [9], 96.2%; in [10], 93.4%; in [11], 92.7%; in assay [12], 73.6%. Besides, the growth in assay [13] is 97.3%; in assay [14], 93.5%; in [15], 81.7%; in assay [16] it was 94.5%; in assay [17] it was 78.5%; in assay [18], 97.8%. The growth in assay [19] was 108%.
Consider `N=C(N)c1ccc(-c2ccc(-c3cc(Cl)cc(Cl)c3)o2)nc1`, for which the growth in [1] is -91.9% (active); in assay [2] it was -65.6% (active); in [3], -58.9% (active); in assay [4], -77.3% (active); in [5] it was 67%; in [6], -67.1% (active). For the same compound, the growth in [7] is -90.9% (active); in assay [8], -81.1% (active); in assay [9] it was -76.4% (active); in assay [10], -67.1% (active); in [11], -81.7% (active); in [12], -90.7% (active). Also, the growth in assay [13] is -75.6% (active); in assay [14], -88.3% (active); in assay [15] it was -29.7% (active); in assay [16], 34.7%; in assay [17], -86.2% (active); in assay [18] it was -86.7% (active). Further, the growth in assay [19] is -79.2% (active).
On to `Cc1c(C)c(C)c([N+](=O)[O-])c([N+](=O)[O-])c1C`, for which the growth was 92.2% in assay [1]; 119% in [2]; 90.1% in assay [3]; 79.3% in assay [4]; 107% in [5]; 93% in assay [6]. Also, the growth in assay [7] is 92%; in assay [8] it was 103%; in [9], 104%; in [10], 94%; in assay [11], 102%; in [12], 111%. In addition, the growth in assay [13] was 95.4%; in assay [14] it was 101%; in assay [15], 84%; in assay [16], 99.3%; in assay [17], 83.6%; in assay [18], 95.9%. Moreover, the growth in assay [19] is 104%.
Turning to `COc1cc(/C=C/C(=O)c2ccc(NC(=O)CSc3nnc(-c4ccc(Cl)cc4)n3-c3ccccc3)cc2)cc(OC)c1OC`, the growth in assay [1] is 80%; in [2], 44.3%; in assay [3], 101%; in assay [4], 54.9%; in assay [5], 55.5%; in assay [6], 77.6%. Also, the growth in assay [7] is 91.3%; in assay [8] it was 73.6%; in assay [9], 76.1%; in [10], 49.8%; in assay [11] it was 74.8%; in [12], 62.4%. Besides, the growth in [13] is 76.4%; in assay [14], 69.7%; in assay [15] it was 69.7%; in [16] it was 55.8%; in assay [17], 68.5%; in assay [18], 73.9%. The growth in assay [19] is 97.1%.
As to `CCCCNCCC(O)c1cc2ccc(C(F)(F)F)cc2c2cc(C(F)(F)F)ccc12` (configuration not stated), the growth in assay [1] was -93.4% (active); in assay [2], -72.1% (active); in [3], -59.5% (active); in assay [4], -73.3% (active); in assay [5] it was -90.8% (active); in [6], -88% (active). In addition, the growth in [7] was -81.8% (active); in [8], -75.5% (active); in assay [9], -84.6% (active); in [10] it was -65.2% (active); in assay [11], -84.8% (active); in assay [12], -90.5% (active). The growth in [13] was -76.6% (active); in assay [14] it was -93.7% (active); in [15] it was -85.2% (active); in assay [16] it was -87.6% (active); in assay [17] it was -84.3% (active); in [18] it was -71.2% (active). Besides, in assay [19], the growth is -87.7% (active).
Consider `COc1ccc(-n2nc(C(=O)NCC(=O)Nc3nc4cc(OC)ccc4s3)c3ccccc3c2=O)cc1`, for which the growth in [1] is -28.9% (active); in assay [2], 73.9%; in assay [3], -13.8% (active); in assay [4], -13.6% (active); in assay [5], -38.1% (active); in [6], -13.6% (active). For the same compound, the growth in assay [7] is -93% (active); in assay [8], -4.82% (active); in assay [9], 44.3%; in assay [10], 64.7%; in [11] it was -24.4% (active); in [12], -65.9% (active). The growth in assay [13] is 0.597% (active); in [14] it was -39.8% (active); in assay [15], 3.92% (active); in [16] it was 48.9%; in [17], 31.2%; in [18], -32.4% (active). The growth in assay [19] was 21.1%.
In the case of `O=C(Nc1ccc(OS(=O)(=O)c2ccc(F)cc2)cc1)C12CC3CC(CC(C3)C1)C2`, the growth in [1] was 87.1%; in [2] it was 27.5%; in [3], 99.7%; in assay [4] it was 59.2%; in [5], 58.6%; in [6], 78.4%. In addition, the growth in assay [7] was 61%; in [8], 65.3%; in [9], 58.8%; in assay [10], 42.3%; in assay [11], 7.52% (active); in assay [12], 101%. The growth in assay [13] is 77.9%; in assay [14], 84%; in assay [15] it was 38%; in assay [16] it was 28.3%; in assay [17], 68%; in assay [18], 61.6%. Moreover, the growth in assay [19] was 79.7%.
